# Records with an inconclusive call do not appear. A call without a number means that no potency is given here. Calls of active or inactive are those of the source. Calls follow the shape of the dose curve; as a rule, active = well fitted inhibition curve with a large enough effect; inconclusive = small, poorly fitted or top-dose-only effect; inactive = flat fitted curve, though single readings scatter.
# Assay: qHTS to identify inhibitors of the type 1 interferon - major histocompatibility complex class I in skeletal muscle: primary screen against the NCATS LOPAC collection (AID 1347405);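 also: lytic HiBiT luminescence reporting HLA-B protein level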
# Settings: iHSKM muscle cells, IFN-b-induced MHC-I HiBiT luminescence, 24 h; series mostly up to 45.9 µM
# Source text: Assay Submitter (PI): Travis B. Kinder Ph.D. & James Inglese Ph.D.
# Assay Development and Screening Technology Laboratory (ADST)
# National Center for Advancing Translational Sciences (NCATS), Rockville, MD
# National Institute of Health (NIH), Bethesda, Maryland
# Idiopathic inflammatory myopathies, collectively referred to as myositis, are a group of rare autoimmune diseases characterized by skeletal muscle inflammation, weakness, and usually accompanied by systemic pathologies of the skin, lungs, or vasculature. Current immunosuppressive therapies and glucocorticoids are often not curative and are accompanied by harsh side effects, especially in children with juvenile myositis. We initiated a drug repurposing and development program to identify more targeted, less toxic therapeutics to treat myositis. Although its cause is not known, muscle from a subset of patients have an abundance of the inflammatory type 1 interferon (IFN) and a down-stream product major histocompatibility complex class I (MHC class I), which are both thought to contribute to damage and weakness. We conducted quantitative high throughput screening on 6,576 compounds (4,679 unique) through a series of cell-based assays to identify those that inhibit the IFN-stimulated expression of MHC class I in muscle precursor cells (myoblasts). The compound identification and evaluation strategy utilized a primary screen with reporter-tagged MHC class I in genome-engineered myoblasts, ATP content counter screen for viability, HLA-ABC immunofluorescence secondary screen, and HLA-B RT-qPCR tertiary screen.
# The primary screen utilized CRISPR/Cas9 genome-engineering of immortalized human myoblasts, C25cl48, where a pro-luminescent reporter HiBit was fused to the C-terminus of endogenous MHC class I allele HLA-B*08:01 (HLA-B HiBit myoblasts). HiBit is an 11 amino acid fragment of NanoLuc luminescent reporter (Promega Corporation), and when complexed to the larger LgBit fragment, the reconstituted enzyme produces light in the presence of furimazine substrate (Schwinn et al., 2018). Briefly, HLA-B HiBit myoblasts were plated into 1536-well plates, treated with 4.0 ng/ml human IFN-beta and 1,280 compounds from the Library of Pharmacologically Active Compounds 1280 library (LOPAC1280, Sigma Aldrich) in a 7-point, 1:4.3 titration with a high final concentration of 46 uM. After 24 hrs of treatment, cells were assayed by Nano-Glo HiBiT Lytic Detection System (Promega) and luminescence measured by a ViewLux 1430 Ultra HTS (Perkin Elmer).
# Schwinn MK, Machleidt T, Zimmerman K, Eggers CT, Dixon AS, Hurst R, Hall MP, Encell LP, Binkowski BF, Wood K V. 2018. CRISPR-Mediated Tagging of Endogenous Proteins with a Luminescent Peptide. ACS Chem Biol 13:467-474. doi:10.1021/acschembio.7b00549
# PROTOCOL TABLE (as described by Inglese et al., 2007)
# SEQUENCE No. (e.g., 1, 2, 3, etc.); […] (e.g., Cells, Incubation, Reagent, etc.); VALUE; DESCRIPTION
# 1a; Cells; 5 uL; Use a Multidrop Combi (Thermo Scientific) to seed 350 cells/well into nine Greiner 1536 well white/solid bottom, high base, TC plates in 5 ul/well of iHSKM growth medium (GM) without dexamethasone into columns 1+2. Add metal lids with gas-exchange holes
# 1b; Cells; 5 uL; Use a Multidrop Combi (Thermo Scientific) to seed 350 cells/well into nine Greiner 1536 well white/solid bottom, high base, TC plates in 5 ul/well of iHSKM GM without dexamethasone + 4 ng/ml IFN-b into columns 3 - 48. Add metal lids with gas-exchange holes
# 2; Incubate; 1 hr; Incubate at 37 C, 5% CO2, 95% RH
# 3; Compounds; 23 nl; Use Pin Tool (Wako) to transfer DMSO control, ruxolitinib IFN-b inhibitor control [High Concentration = 80 uM final, 16-pt, 1:2 in duplicate], and library compounds in DMSO
# 4; Incubate; 24 hrs; Incubate at 37 C, 5% CO2, 95% RH
# 5; Dispense; 2.5 ul; Use BioRAPTR FRD (Beckman Coulter) to add HiBit lytic reagent
# 6; Incubate; 10 min; Incubate in the dark at ambient temperature for lysis
# […]
# Potency is read from the fitted curve at half-maximal effect.
row,SMILES,Potency
1,NCCCCN,inactive
2,CCCOC(=O)c1c(-c2ccccc2)nc(CC)c(C(=O)SCC)c1CCC,inactive
3,CNCCc1cnc(CCC(c2ccccc2)c2ccccc2)[nH]1,inactive
4,C=C1C[C@@]23CC[C@H]4[C@@](C)(CCC[C@@]4(C)C(=O)OC4OC(CO)C(O)C(O)C4O)[C@@H]2CC[C@]1(OC1OC(CO)C(O)C(O)C1OC1OC(CO)C(O)C(O)C1O)C3 (stereo not given in full),inactive
5,CC(N)=NCCCC[C@@H](N)C(=O)O,inactive
6,CC(/C=C/c1cccc(Oc2ccc(F)cc2)c1)N(O)C(N)=O (stereo not given),inactive
7,COc1cc2c(CCNC(C)=O)c[nH]c2cc1O,inactive
8,N#Cc1cc2nc(O)c(O)nc2cc1[N+](=O)[O-],inactive
9,CC(C)(C)c1ccc(/C=C/C(=O)Nc2ccc3c(c2)OCCO3)cc1,inactive
10,O=c1cc(O)cc(/C=C/c2ccc(O)c(O)c2)o1,inactive
11,O=C(O)CCC/C=C\C[C@@H]1[C@@H](/C=C/[C@H](O)C2Cc3ccccc3C2)[C@@H](F)C[C@@H]1O,inactive
12,CN[C@H](CC(=O)O)C(=O)O,inactive
13,O=C(O)c1ccccc1Nc1ccccc1,inactive
14,Nn1nnc2ccccc21,inactive
15,CNc1ncnc2c1ncn2[C@H]1C[C@H](OP(=O)(O)O)[C@@H](COP(=O)(O)O)O1,inactive
16,NC(C(=O)N[C@@H]1C(=O)N2C(C(=O)O)=C(Cl)CS[C@H]12)c1ccccc1 (stereo not given in full),inactive
17,NC(N)=[N+]1CCc2ccccc2C1,inactive
18,O=c1onc2n1-c1cc(Br)ccc1OC2,inactive
19,C/C(=C\c1ccc(C(=O)O)cc1)c1ccc2c(c1)C(C)(C)CCC2(C)C,inactive
20,Cc1nc2c(OCc3ccccc3)cccn2c1CC#N,inactive

row,SMILES,Potency
1,CCc1ccc2c(-c3cccc(Cl)c3)nc(=O)n(CC)c2n1,inactive
2,CSc1nc(N)c2ncn([C@@H]3O[C@H](COP(=O)(O)OP(=O)(O)O)C(O)[C@H]3O)c2n1 (stereo not given in full),inactive
3,CN(C)C(=O)/N=N/C(=O)N(C)C,inactive
4,NS(=O)(=O)c1cccc2c1c([N+](=O)[O-])cc1nc(O)c(O)nc12,inactive
5,O=C1Cc2c([nH]c3ccc(Br)cc23)-c2ccccc2N1,12.6 µM (active)
6,C#CCn1c(=O)c2c(ncn2C)n(C)c1=O,inactive
7,[Li+],inactive
8,O=C(O)/C=C/c1ccc(O)c(O)c1,inactive
9,Oc1cc2c(cc1O)C(c1ccccc1)CNCC2 (stereo not given),inactive
10,C[C@H](NC(=O)/C(C#N)=C/c1ccc(O)c(O)c1)c1ccccc1,inactive
11,CC(C)(C)c1cc(/C=C(\C#N)C(N)=S)cc(C(C)(C)C)c1O,inactive
12,O=C(O)C1=CCCNC1,inactive
13,O=C(O)[C@H]1NCCC[C@H]1C(=O)O,inactive
14,N#C/C(=C\c1ccc(O)c(O)c1)C(=O)NCCCNC(=O)/C(C#N)=C/c1ccc(O)c(O)c1,inactive
15,NC1C=CC=C(C(=O)O)C1 (stereo not given),inactive
16,C[C@]12C=CC(=O)C=C1CC[C@@H]1C2=CC[C@]2(C)[C@@H](C(=O)CN3CCN(c4cc(N5CCCC5)nc(N5CCCC5)n4)CC3)CC[C@@H]12,inactive
17,CCCn1c(=O)c2[nH]c(C3CCCC3)nc2n(CCC)c1=O,inactive
18,CC(C)NC[C@H](O)COc1ccc(CC(N)=O)cc1,inactive
19,CC[n+]1c(/C=C/C=C2/N(C)c3ccccc3C2(C)C)sc2ccccc21,5.01 µM (active)
20,NC1CONC1=O (stereo not given),inactive
